# Screens: PubChem BioAssay, National Center for Advancing Translational Sciences (NCATS)
# Marburg entry inh: blocks Marburg virus binding to or entry into cells; Marburg virus pseudotyped entry inhibition, cell reporter; 300,000 tested, 1.8% active; AID 540276; Potency, µM (series often up to 37.8 µM), for the others: at the top dose activity change, negative = inhibition, actives largely listed as inhibitors; calls by dose curve; tested in HEK293 cells; note: potency is the fitted concentration of half-maximal effect; % is set by controls: 0 for no effect and ±100 for the full control effect
# Cycloheximide cs: counter-screen hit for Shiga toxin inhibitors, cycloheximide; cell reporter, cycloheximide protein synthesis inhibition counterscreen; 300,000 tested, 12% active; max response, %; in the data active = max response mostly above about 13%, no sharp cut-off; inactive = mostly below about 14%; note: read at 38.3 µM for the half of the compounds with a filed dose; 0% is about no effect
# Pf growth 96h: P. falciparum growth inhibition at 96 hour, primary screen for plastid delayed-death inhibitors | P. falciparum luciferase reporter growth, 96 h | Potency, µM (highest dose often 28.7 µM), without a hit: top-dose activity change, negative = inhibition, hits mostly inhibitors | 320,000 tested, 6.9% active | AID 504834; note: potency is the fitted concentration of half-maximal effect; % is set by controls: 0 for no effect and ±100 for the full control effect
#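 Two parasite generations (96 h, 37 C, 5% CO2) of compound exposure in infected erythrocytes (0.05% parasitemia, 2% hematocrit). Luciferase-reporter P. falciparum; decreased luminescence indicates inhibited growth, aimed at apicoplast-acting delayed death.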
# Pf growth 48h: inhibits P. falciparum growth in the first generation, 48 h; P. falciparum luciferase growth in erythrocytes, 48 h; Potency, µM (top dose mostly 28.7 µM), without a hit: at the highest dose activity change, negative = inhibition, hits mostly inhibitors; 310,000 tested, 5.9% active; AID 504832; note: potency is the fitted concentration of half-maximal effect; % is set by controls: 0 for no effect and ±100 for the full control effect
#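 Luminescence readout; reporter = integrated firefly luciferase in P. falciparum. RBC culture at 2% hematocrit, 0.1% parasitemia final, 37 C/5% CO2; decreased signal taken as growth inhibition.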
# Shiga inhibitor: blocks Shiga toxin action in Vero cells; Vero cells, Shiga toxin protein synthesis inhibition reporter; inhibition, % at 38.7 µM; 290,000 tested, 9.2% active; in the data active = inhibition mostly above about 28%, no sharp cut-off; inactive = mostly below about 43%; note: 0% is about no effect
# Lassa entry inh: Lassa virus entry inhibition; AID 540256; Lassa virus pseudotype entry inhibition, cell reporter; 300,000 tested, 1.2% active; Potency, µM (top dose mostly 37.9 µM), inactives show top-dose activity change, negative = inhibition, hits mostly inhibitors; calls by dose curve; tested in HEK293 cells; note: potency is the fitted concentration of half-maximal effect; % is set by controls: 0 for no effect and ±100 for the full control effect; nearly all actives have a fitted effect of over 50% in size
# An asterisk follows results filed as active; i = inactive; ? = inconclusive; . = not tested or not shown; [ ] = another dose, or the depositor's remark. Only some compounds are listed: those with a hit (about 19% of all), similar ones and a draw of the others. Unless noted, calls come from the whole dose curve; as a rule, active = well fitted inhibition curve with a large enough effect; inconclusive = small, poorly fitted or top-dose-only effect, or another doubt; inactive = no such curve, though single readings can be large or run the other way.
SMILES,Marburg entry inh,Cycloheximide cs,Pf growth 96h,Pf growth 48h,Shiga inhibitor,Lassa entry inh
C/C=C(\C)CN1CCC(n2nccc2NC(=O)c2ccc3c(c2)OCO3)CC1,5.9%,-2.3,-1.0%,-10.3%,-2.5,11.7%
O=c1[nH]c(-c2ccccn2)nc2ccccc12,?,44.4*,?,-54.0%,105.2,?
FC(F)(F)c1cc(-c2ccccc2)nc2cc(-c3ccc(Br)cc3)nn12,-12.9%[46.1 µM],.,.,.,.,11.3%[46.1 µM]
COc1cccc(-c2nc(N3CCN(C)CC3)c3ccccc3n2)c1O,?,13.6*,0.0%,0.0%,34.2,?
O=C(CC(=O)Nc1cccc(F)c1)Nc1cccc(F)c1,1.6%,-2.1,0.0%,?,17.0,0.1%
COc1ccc(C(=O)N=c2sc3c(C)ccc(OC)c3n2C)cc1,.,37.1*,152.2%,136.8%,66.0*,.
Cc1ccc(SCc2cn3cc(Cl)ccc3n2)cc1,?,51.5*,79.3%,61.8%,61.6*,?
CC1CN(C(=O)CCc2cc(C(C)(C)C)c(O)c(C(C)(C)C)c2)CC(C)O1 (stereo unspecified),-11.5%[46.1 µM],9.4,7.38µM*,?,16.2,-1.4%[46.1 µM]
CCOC(=O)c1sc(NC(=O)c2ccc(S(=O)(=O)N(C)C)cc2)cc1C,-35.9%,-0.8,5.22µM*,.,-10.8,-19.9%
COC(=O)c1sccc1NC(=O)Nc1ccc(C(C)=O)cc1,12.7%[46.1 µM],45.3*,258.7%,51.5%,53.0*,3.8%[46.1 µM]
O=C(CSc1nnc(SCc2ccccc2)s1)N/N=C/C=C/c1ccccc1[N+](=O)[O-],-1.4%,5.1,24.1%,45.2%,-6.6,-4.3%
O=C1CS/C(=C/C(=O)c2cccc(Cl)c2)N1,.,27.2*,19.6%,44.0%,56.0,.
Cc1cc(Br)ccc1NC(=O)CNC(=O)CSc1ncccn1,19.8%,.,?,-15.4%,.,12.5%
CCOC(=O)[C@H]1[C@H]2COc3ccc(OC)cc3[C@@H]2N2C(=O)CN(CC3CCCO3)C(=O)[C@@]12C (stereo partly specified),.,.,?,-5.4%,.,.
COc1ccc(CNCCc2c[nH]c3ccccc23)c(OC)c1OC,?,-1.8,?,-10.4%,-5.6,6.7%[46.1 µM]
CC(=O)c1ccc(NC(=O)C(C)OC(=O)/C=C/c2ccco2)cc1 (stereo unspecified),11.2µM*,.,.,.,.,?
CN(C)C(CNC(=O)C1CCCN1C(=O)c1cccs1)c1ccccc1 (stereo unspecified),-4.4%[46.1 µM],.,.,.,.,?
CCCCCCCCCc1nc2sc3c(c2c(=O)n1NC(=O)c1ccc([N+](=O)[O-])cc1)CC(C)(C)OC3,?,0.6,296.4%,3.1%,1.6,-1.2%
O=C1CC(N2CCN(CCc3ccccn3)CC2)C(=O)N1c1ccc(Cl)cc1 (stereo unspecified),-0.5%[46.1 µM],1.6,1.4%,-4.5%,-7.8,2.5%
COc1ccc(-c2nn(-c3ccccc3)cc2C(=O)OCC(=O)c2ccc(C)c([N+](=O)[O-])c2)cc1,-21.4%,-1.0,?,10.4µM*,-12.6,3.6%
CCCCNC(=O)C(=O)N/N=C/c1ccc(OCc2ccccc2)cc1,.,1.0,1.4%,-13.5%,2.4,.
COc1ccc(CCNc2c3ccccc3nc3ccccc23)cc1OC,?,9.4,1.85µM*,1.47µM*,36.4,?
CC(C)N1C(=O)C2C(C(=O)NCc3ccccc3)C3C=CC2(O3)C1C(=O)NC(C)(C)C (stereo unspecified),24.9%,-2.9,?,30.6%,11.7,-13.3%
CCC(=O)NC(=S)Nc1ccccc1F,?,6.1,?,-19.5%,27.0,0.7%
CCCNS(=O)(=O)/C=C/c1ccccc1,20.6%[46.1 µM],3.5,12.6%,18.3%,-4.2,-14.5%
SMILES,Marburg entry inh,Cycloheximide cs,Pf growth 96h,Pf growth 48h,Shiga inhibitor,Lassa entry inh
Cc1cccnc1NC(=O)Nc1cccc(Cl)c1,?,13.3,?,181.1%,59.5*,25.0%
Cc1cccc(-c2nnc(-c3cccc(NC(=O)Cc4cccs4)c3)o2)c1,-1.7%,19.5*,10.4µM*,?,13.5,-12.1%
O=C(Nc1nc2cc3c(cc2s1)OCO3)c1ccco1,?,49.4*,86.0%,36.2%,85.8*,?
CN(C)/C=N/NC(=O)c1ccc(Cl)cc1,-12.1%[46.1 µM],1.9,34.7%,133.6%,11.0,8.8%
CCOC(=O)c1cnc2c(N=Nc3ccccc3)c(N)nn2c1N,-15.3%,40.9*,i,102.6%,47.8,-28.0%
Cn1cccc1/C=N/NC(=O)C12CC3CC(CC(C3)C1)C2,?,-0.6,13.1%,-4.4%,25.3,12.6%
COc1cccc(C(=O)C2CCCN(C(=O)c3ccccn3)C2)c1 (stereo unspecified),.,-4.2,?,15.4%,-8.7,.
Nc1nc(Sc2c([N+](=O)[O-])cc(C(F)(F)F)cc2[N+](=O)[O-])n[nH]1,?,10.7,?,?,48.3*,?
CCn1c(SCC(N)=O)nc2sc3c(c2c1=O)CCN(C)C3,-2.6%[46.1 µM],-2.0,?,1.31µM*,-13.1,6.6%[46.1 µM]
CN1CCN(c2ccc(Nc3ccnc4cc(Cl)ccc34)cc2)CC1,?,2.4,?,0.0262µM*,72.0,2.51µM*
OC1(C(F)(F)F)CC(c2ccc3ccccc3c2)=NO1 (stereo unspecified),?,38.1*,31.4%,3.3%,48.1*,-1.2%
COc1cc(-c2nnc(-c3cc(-c4ccccc4)nc4ccccc34)o2)cc(OC)c1OC,0.6%[46.1 µM],.,.,.,.,18.8%
Cc1cccc(NC(=O)c2snc3c(=O)[nH]cnc23)c1,0.0%,-2.7,6.57µM*,10.9%,30.2,.
N=c1c2c(n(Cc3ccc(Cl)c(Cl)c3)c3c1CCC3)CCCC2,?,-1.7,10.1%,0.147µM*,-21.2,?
CN(C(=O)NC(=O)C1=C(N2CCOCC2)/C(=C/c2ccccc2)CC1)S(C)(=O)=O,21.0%,28.8*,.,14.9%,53.0*,10.6%
N#Cc1nc(-c2ccccc2F)oc1NCCc1ccccc1,-20.0%,41.0*,-0.7%,37.5%,36.9,0.6%
COc1ccc(OC)c(Nc2ncnc3ccccc23)c1,?,9.1,6.2%,20.5%,-10.8,12.3%
CSc1nc(SCCN(C)C)c2c3c(sc2n1)COC(C)(C)C3,?,-1.4,?,?,-3.9,?
CN(c1ccccc1)c1nc(N)c([N+](=O)[O-])c(NCCO)n1,.,-0.8,-6.0%,?,-1.5,.
Cc1ccc(-n2c(-c3ccccc3)c[n+]3c2CCC3)cc1,?,3.4,0.738µM*,1.04µM*,-8.0,?
Cc1c2ccccc2nc2c(F)c(N(C)C)c(F)c(F)c12,6.0%,27.7*,29.6%,-5.1%,23.1,-4.6%
COCc1ccc(C(=O)N2CCC(CCC(=O)Nc3cccc(C)c3)CC2)s1,.,-3.9,10.4%,?,-17.3,.
Cc1nc2nc(NC(=O)c3ccc(C(C)(C)C)cc3)[nH]n2c(=O)c1Cl,-19.1%[46.1 µM],.,.,.,.,-2.6%[46.1 µM]
CC(=O)NC(CC(=O)Nc1ccc(S(=O)(=O)Nc2nccs2)cc1)c1ccccc1 (stereo unspecified),12.7%,.,14.7%,?,.,-1.5%
